The nature of test [1]: rapamycin-like changes in RPL19A-GFP expression – cell-based, S. cerevisiae, multiplex flow cytometry, primary screen (AID 1862; in the data active = percent of DMSO control GFP below about 86%;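 note: lower values mimic rapamycin by blocking the RPL19A rise seen in DMSO cells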). The note with it: S. cerevisiae RPL19A-GFP strain, flow cytometry fluorescence, 3 h; at 10 µM; stronger effect = lower value. (In flow cytometry, cells or beads pass a laser one at a time.)
Test [2] can be described thus: TOR pathway GLN3 branch reporter MEP2-GFP changes – S. cerevisiae, multiplex flow cytometry, primary screen (AID 1867;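 active = GFP response, as percent of the DMSO control, above the screen-wide mean plus 3 SD, about 139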;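 note: median GFP channel fluorescence of barcode-gated MEP2-GFP cells measured by flow cytometry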). Particulars: S. cerevisiae MEP2-GFP strain, 3 h, at 10 µM, stronger effect = higher value, 100% means same as DMSO wells.
Test [3] in a line: TOR pathway RTG branch CIT2 reporter changes – S. cerevisiae, GFP fusion, multiplex flow cytometry, primary screen (AID 1870;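 active = percent response above a set limit, the screen-wide mean plus 3 SD, cut at about 130% in these data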;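 note: barcoded CIT2-GFP strain pooled with four other GFP strains with rapamycin as positive control; median GFP fluorescence per well over plate mean of DMSO wells so 100% = DMSO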). The note with it: S. cerevisiae CIT2-GFP expression, 3 h, at 10 µM, stronger effect = higher value.
The nature of test [4]: TOR pathway LAP4-GFP level changes – S. cerevisiae, multiplex flow cytometry, primary screen (AID 1873;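 active = GFP signal, as percent of the solvent control, above the screen mean plus 3 SD, about 149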). The note with it: S. cerevisiae LAP4-GFP expression, 3 h, at 10 µM, stronger effect = higher value.
Test [5] can be described thus: yeast AGP1-GFP level changes, GLN3 branch – cell-based, multiplex flow cytometry, S. cerevisiae, primary screen (AID 1887;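 active = GFP signal above the screen-wide mean plus 3 SD, that is over about 124.5% of the solvent control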;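 note: AGP1-GFP fusion strain of S. cerevisiae within a five-strain barcoded multiplex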). The note with it: 3 h, at 10 µM, stronger effect = higher value.
Test [6] is described as follows: reduced mouse 2C T cell binding to pMHC/ICAM-1 vesicles – MLPCN validation set, flow cytometry, LFA-1/ICAM-1 modulator project, pilot screen (AID 2523;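 active = response below a set limit, under 55% cells CD8-positive and vesicle-bound, and CD8 cells' 90th-percentile brightness under 279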;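 for vesicle binding response: mean PE anti-B7-1 fluorescence of CD8+ cells relative to row control; 100% = QL9-loaded vesicles with DMSO vehicle in the same plate row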). Particulars: 2C mouse CD8+ T cells, at 7 µM, stronger effect = lower value; double positive events: measured here: CD8+/vesicle+ event percentage.
Test [7] concerns the target Integrin beta-1 (Homo sapiens) + Integrin alpha-4 (Homo sapiens) (UniProt P13612+P05556). Put plainly: alpha4beta1 integrin LIBS antibody binding reduction – U937 cells, HUTS-21 mAb, flow cytometry, validation set, VLA-4 allosteric modulator project, pilot screen (AID 2674;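 active = inhibition above 50%, about 3 SD of the validation set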;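 note: antibody binding induced by the VLA-4 ligand LDV present at three times its Kd; 0% = LDV ligand with antibody and no compound and 100% = antibody without LDV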). Particulars: HUTS-21 LIBS mAb binding, at 6.7 µM, stronger effect = higher value, binding induced by LDV ligand.

Test [8] in a line: calorie-restriction mimetic ROS inhibitors, yeast – validation compound set, pilot screen (AID 2706;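 active = superoxide response below 65% of plate, a cut near 3 SD across the whole screen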;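 note: yeast exposed to compound for one week at 30 degrees C before staining; 100% = mean of all compound wells on the same plate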). The note with it: S. cerevisiae aging, superoxide DHE fluorescence; at 10 µM; stronger effect = lower value.
Test [9] has as its target Beta-adrenergic receptor kinase 1 (Homo sapiens) (UniProt P25098). Put plainly: GRK2 binders displacing RNA aptamer, biochemical, validation, human GRK2, bead flow cytometry (AID 488806;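 active = aptamer binding inhibition above 30%, about 3 SD of noise from non-fluorescent compounds; inactive = inhibition at or below 30%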). The note with it: bead-bound GRK2, FAM-aptamer displacement, at 10 µM, stronger effect = higher value.
For test [10], the target named is Beta-2 adrenergic receptor (Homo sapiens) (UniProt P07550). Put plainly: agonist-induced loss of surface beta2AR – cell-based, FAP fluorogen, flow cytometry, validation set, pilot screen (AID 504459;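 active = percent response above 42, roughly 3 SD of non-fluorescent test compounds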;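 note: agonist-driven loss of surface beta2AR via internalization measured by FAP dye flow cytometry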). Particulars: Am2.2-beta2AR cells, at 10 µM, stronger effect = higher value.
Test [11] concerns the target AP-2 complex subunit beta (Homo sapiens) (UniProt P63010). In words: beta-arrestin/AP2 interaction blockers – biochemical, validation set, GST-AP2 beads, flow cytometry, pilot screen (AID 504541).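 Note: AP2 carries R879A mutation and is captured from E. coli lysate; bead-bound FITC arrestin peptide fluorescence measuring arrestin peptide binding to AP2; 0% = DMSO wells and 100% = excess unlabeled arrestin peptide control.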 Particulars: FITC arrestin peptide, at 10 µM, stronger effect = higher value, AP2 beta2 appendage fragment, R879A mutant.
Test [12] in a line: cytosolic pH regulators acting via V-ATPase – S. cerevisiae, pHLuorin, HTS validation (AID 504600; in the data active = response above about 15%;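 note: plate controls were DMSO for no effect and reference compound for full effect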). The note with it: V-ATPase proton transport, at 10 µM, stronger effect = higher value.
The subject of test [13] is anti-desmoglein-3 scFv antibody binding to human DSG3. Put plainly: blockers of pathogenic pemphigus antibody–desmoglein-3 binding – biochemical, validation compound set, bead-based, flow cytometry, pilot screen (AID 588368;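 active = binding below the plate cutoff, the plate median minus 3 SD, with a reading above zero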;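 note: signal is the median channel fluorescence of bead-bound GFP antibody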). Particulars: Protein G beads, DSG3-Fc, scFv-GFP binding, at 10 µM, stronger effect = lower value.
The nature of test [14]: Nile Red efflux blockade in pump-expressing yeast – validation compound set, multiplex, phenotypic, pilot screen (AID 588506;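 active = efflux inhibition above 0.42, the validation set average plus 4 SD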;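 note: Nile Red retained in cells so higher fluorescence means more efflux inhibition; 0 = negative control wells and 1 = enniatin B 25 µM full block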). The note with it: S. cerevisiae pump-expressing triplex, Nile Red efflux flow cytometry; at 10 µM; stronger effect = higher value; the pumps come from Candida albicans.
In test [15] the target is ATP-binding cassette sub-family B member 6 (Homo sapiens) (UniProt Q9NP58). Put plainly: blockers of ABCB6-driven porphyrin uptake – K562-ABCB6 cells, flow cytometry, validation set, pilot screen (AID 588550;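 active = inhibition above the screen-wide mean plus 3 SD, about 51%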;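 note: 0% = DMSO wells and 100% = benzethonium chloride 70 µM positive control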). Particulars: K562-ABCB6 porphyrin accumulation, 1 h, at 10 µM, stronger effect = higher value.
The nature of test [16]: AML differentiation inducers, ER-HoxA9 marrow cells – cell-based, GFP/MAC1 double positive, flow cytometry, validation set, primary screen (AID 588685;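 active = differentiation response of at least 50%, scaled between solvent and reference control, from cells with both markers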;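 note: compound exposure lasts four days before antibody staining and flow analysis; 0% = DMSO wells and 100% = 5 µM fulvestrant positive control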). The note with it: stronger effect = higher value, normalized: vehicle 0, fulvestrant 100.

Data on four molecules can be found in PubChem BioAssay.

One may read the inhibition as the drop in the measured response relative to a control, in per cent.

Inconclusive results are not listed. Active and inactive are the calls of the source.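 Rule for the calls, unless noted: active = inhibition above 54%, about 3 SD of non-fluorescent compounds; inactive = the rest.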

Sequence of Beta-adrenergic receptor kinase 1 (Homo sapiens) (P25098 whole entry, looked up): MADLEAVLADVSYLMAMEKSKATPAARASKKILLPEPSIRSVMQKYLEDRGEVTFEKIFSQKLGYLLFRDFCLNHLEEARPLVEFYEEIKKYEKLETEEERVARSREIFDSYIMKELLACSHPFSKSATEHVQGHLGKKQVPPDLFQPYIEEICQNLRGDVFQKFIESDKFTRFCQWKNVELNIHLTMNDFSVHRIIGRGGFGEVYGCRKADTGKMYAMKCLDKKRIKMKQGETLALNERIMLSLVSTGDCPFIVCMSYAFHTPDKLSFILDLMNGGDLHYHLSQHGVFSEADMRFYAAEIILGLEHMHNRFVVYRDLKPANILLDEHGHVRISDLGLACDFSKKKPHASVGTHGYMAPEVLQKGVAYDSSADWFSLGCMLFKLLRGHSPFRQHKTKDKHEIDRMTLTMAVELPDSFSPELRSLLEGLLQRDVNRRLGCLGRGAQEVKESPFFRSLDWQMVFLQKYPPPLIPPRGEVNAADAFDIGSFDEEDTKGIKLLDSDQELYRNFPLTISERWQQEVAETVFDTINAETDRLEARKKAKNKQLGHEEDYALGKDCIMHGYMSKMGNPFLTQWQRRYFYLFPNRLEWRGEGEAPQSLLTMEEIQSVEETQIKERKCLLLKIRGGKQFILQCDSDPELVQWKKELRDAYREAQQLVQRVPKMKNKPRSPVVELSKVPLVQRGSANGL
Sequence of Beta-2 adrenergic receptor (Homo sapiens) (P07550 whole entry, looked up): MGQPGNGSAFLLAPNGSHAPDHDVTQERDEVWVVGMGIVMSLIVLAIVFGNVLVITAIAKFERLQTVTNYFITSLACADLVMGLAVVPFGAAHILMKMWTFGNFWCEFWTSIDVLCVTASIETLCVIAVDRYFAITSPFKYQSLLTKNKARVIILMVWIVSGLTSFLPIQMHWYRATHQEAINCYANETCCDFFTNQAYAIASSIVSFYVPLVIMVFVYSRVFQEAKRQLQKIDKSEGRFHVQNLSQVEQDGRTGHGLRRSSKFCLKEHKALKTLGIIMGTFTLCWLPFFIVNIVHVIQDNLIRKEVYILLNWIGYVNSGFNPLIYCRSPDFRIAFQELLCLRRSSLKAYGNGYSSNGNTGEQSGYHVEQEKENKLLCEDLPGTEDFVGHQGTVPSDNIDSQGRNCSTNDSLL
Sequence of ATP-binding cassette sub-family B member 6 (Homo sapiens) (Q9NP58 whole entry, looked up): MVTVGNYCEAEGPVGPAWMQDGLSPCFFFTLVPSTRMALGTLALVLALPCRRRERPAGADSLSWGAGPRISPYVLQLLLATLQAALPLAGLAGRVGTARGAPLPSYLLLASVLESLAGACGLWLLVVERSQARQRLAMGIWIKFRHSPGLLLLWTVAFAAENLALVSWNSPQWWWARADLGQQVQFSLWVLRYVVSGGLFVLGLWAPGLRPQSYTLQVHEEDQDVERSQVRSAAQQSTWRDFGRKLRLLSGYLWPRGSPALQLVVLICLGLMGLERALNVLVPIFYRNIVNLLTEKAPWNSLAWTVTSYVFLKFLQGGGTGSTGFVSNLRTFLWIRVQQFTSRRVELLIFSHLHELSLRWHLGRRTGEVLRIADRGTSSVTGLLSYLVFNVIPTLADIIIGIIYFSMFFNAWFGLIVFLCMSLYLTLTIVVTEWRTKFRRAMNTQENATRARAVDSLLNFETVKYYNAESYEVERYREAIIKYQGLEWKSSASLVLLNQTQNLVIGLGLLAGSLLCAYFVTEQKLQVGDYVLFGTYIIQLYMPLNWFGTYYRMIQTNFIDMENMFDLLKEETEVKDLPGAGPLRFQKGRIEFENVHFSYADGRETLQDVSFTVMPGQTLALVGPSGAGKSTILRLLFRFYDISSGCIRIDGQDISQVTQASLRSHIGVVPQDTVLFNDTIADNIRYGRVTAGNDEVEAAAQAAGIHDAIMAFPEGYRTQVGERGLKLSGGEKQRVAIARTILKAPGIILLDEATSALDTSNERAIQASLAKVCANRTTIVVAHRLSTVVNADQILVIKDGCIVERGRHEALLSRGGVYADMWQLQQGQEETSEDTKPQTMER
Sequence of Integrin beta-1 (Homo sapiens) + Integrin alpha-4 (Homo sapiens) (P05556 whole entry, looked up): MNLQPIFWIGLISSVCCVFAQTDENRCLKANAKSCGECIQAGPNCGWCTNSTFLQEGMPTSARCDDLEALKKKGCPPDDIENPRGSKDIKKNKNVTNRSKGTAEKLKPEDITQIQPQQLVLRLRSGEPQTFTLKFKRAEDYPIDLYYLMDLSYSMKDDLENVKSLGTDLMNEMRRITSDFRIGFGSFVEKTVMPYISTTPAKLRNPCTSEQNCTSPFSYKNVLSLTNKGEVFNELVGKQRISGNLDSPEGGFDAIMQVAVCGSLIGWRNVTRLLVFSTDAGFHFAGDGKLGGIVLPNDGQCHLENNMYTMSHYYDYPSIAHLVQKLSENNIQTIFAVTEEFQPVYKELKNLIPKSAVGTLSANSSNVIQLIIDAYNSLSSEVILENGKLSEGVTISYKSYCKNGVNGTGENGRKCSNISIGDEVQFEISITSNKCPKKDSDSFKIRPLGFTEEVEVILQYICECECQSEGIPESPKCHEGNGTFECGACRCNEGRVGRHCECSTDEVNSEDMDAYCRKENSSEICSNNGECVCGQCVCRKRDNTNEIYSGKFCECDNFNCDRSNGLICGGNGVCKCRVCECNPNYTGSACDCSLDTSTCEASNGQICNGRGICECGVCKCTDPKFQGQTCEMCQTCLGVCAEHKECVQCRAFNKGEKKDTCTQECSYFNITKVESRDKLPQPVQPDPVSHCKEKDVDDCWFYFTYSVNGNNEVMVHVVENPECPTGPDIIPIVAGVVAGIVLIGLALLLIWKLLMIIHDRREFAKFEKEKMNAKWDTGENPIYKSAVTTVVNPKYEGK
Sequence of Integrin beta-1 (Homo sapiens) + Integrin alpha-4 (Homo sapiens) (P13612 whole entry, looked up): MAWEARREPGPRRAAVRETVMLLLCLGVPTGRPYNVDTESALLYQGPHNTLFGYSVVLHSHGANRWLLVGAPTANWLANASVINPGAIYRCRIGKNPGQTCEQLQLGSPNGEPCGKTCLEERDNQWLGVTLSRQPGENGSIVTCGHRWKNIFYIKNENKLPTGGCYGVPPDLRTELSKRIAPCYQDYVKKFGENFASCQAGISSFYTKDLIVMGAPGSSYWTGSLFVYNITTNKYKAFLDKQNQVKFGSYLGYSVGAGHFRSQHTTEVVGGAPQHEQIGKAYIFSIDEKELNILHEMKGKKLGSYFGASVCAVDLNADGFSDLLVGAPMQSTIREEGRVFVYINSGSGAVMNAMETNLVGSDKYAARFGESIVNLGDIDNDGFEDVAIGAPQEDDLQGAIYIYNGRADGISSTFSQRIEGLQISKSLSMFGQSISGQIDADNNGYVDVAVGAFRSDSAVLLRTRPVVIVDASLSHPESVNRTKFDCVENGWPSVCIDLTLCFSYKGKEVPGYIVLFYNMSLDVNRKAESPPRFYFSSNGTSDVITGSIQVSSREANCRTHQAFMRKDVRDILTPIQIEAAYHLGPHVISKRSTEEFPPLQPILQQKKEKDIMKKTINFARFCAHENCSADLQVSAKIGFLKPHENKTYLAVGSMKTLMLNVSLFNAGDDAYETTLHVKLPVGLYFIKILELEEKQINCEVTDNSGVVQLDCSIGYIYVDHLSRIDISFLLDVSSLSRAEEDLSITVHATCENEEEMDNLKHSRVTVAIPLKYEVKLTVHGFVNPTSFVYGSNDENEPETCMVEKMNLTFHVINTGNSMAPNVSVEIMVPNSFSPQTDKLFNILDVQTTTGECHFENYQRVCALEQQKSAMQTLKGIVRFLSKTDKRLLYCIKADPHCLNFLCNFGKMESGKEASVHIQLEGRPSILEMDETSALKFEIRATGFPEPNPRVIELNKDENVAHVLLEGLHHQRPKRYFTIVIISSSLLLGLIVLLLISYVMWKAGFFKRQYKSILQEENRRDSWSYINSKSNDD
Sequence of AP-2 complex subunit beta (Homo sapiens) (P63010 whole entry, looked up, the tested form may be a part, one chain of several): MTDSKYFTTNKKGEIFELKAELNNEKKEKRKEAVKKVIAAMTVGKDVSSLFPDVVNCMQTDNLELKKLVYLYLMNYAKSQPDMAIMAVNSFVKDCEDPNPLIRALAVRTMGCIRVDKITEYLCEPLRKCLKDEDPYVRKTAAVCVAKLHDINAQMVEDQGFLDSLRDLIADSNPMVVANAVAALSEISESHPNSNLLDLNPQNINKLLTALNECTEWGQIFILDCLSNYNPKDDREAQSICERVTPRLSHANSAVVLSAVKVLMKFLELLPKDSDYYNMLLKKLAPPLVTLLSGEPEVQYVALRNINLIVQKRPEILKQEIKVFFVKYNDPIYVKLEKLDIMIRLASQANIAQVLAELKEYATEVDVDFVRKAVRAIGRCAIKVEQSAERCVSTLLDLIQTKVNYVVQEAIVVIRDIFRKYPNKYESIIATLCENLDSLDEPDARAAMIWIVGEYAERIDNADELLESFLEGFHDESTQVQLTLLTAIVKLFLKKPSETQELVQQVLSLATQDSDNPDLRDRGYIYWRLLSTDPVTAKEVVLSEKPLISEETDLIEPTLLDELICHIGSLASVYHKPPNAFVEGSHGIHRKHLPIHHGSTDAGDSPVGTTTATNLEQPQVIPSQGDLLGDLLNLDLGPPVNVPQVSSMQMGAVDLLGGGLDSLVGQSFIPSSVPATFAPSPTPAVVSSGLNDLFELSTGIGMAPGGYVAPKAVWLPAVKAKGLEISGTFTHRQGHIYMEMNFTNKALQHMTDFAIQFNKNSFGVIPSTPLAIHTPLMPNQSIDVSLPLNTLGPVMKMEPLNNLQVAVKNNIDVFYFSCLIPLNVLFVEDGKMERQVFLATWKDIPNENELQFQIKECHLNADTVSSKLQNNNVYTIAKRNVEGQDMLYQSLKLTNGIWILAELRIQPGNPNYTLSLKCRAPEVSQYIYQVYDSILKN

Take `COc1ccccc1OCC(=O)O`: the percent of DMSO control GFP in [1] was 96.3% (inactive). The GFP response vs DMSO in test [2] is 107% (inactive); in [4], 122% (inactive). Also, the percent response of DMSO control in test [3] was 98.6% (inactive). For the same molecule, the GFP response, % of DMSO in test [5] is 103% (inactive). Moreover, the double positive events in test [6] came to 61.5%. In test [6], the vesicle binding response is 167% (inactive). The inhibition is 3.67% (inactive) in [7], -3.11% (inactive) in test [11] and 6% (inactive) in test [15]. The superoxide response (% of plate) in test [8] was 106% (inactive). For the same molecule, the aptamer binding inhibition in test [9] is -3% (inactive). Further, the results for the response in [10] and in test [12] were -4.79% (inactive) and -0.38% (inactive), respectively. The binding (% of control) in [13] is 99.3% (inactive). In addition, in [14], the efflux inhibition (fraction of control) is -0.06 (inactive). Also, in test [16], the differentiation response was -26.4% (inactive).
`CCOC(=O)C1=C(C)NC(C)=C(C(=O)OC)C1c1cccc(Cl)c1Cl` (stereo not drawn): in test [1], the percent of DMSO control GFP is 88.4% (inactive). Besides, the values for the GFP response vs DMSO in test [2] and in [4] were 125% (inactive) and 79.2% (inactive), respectively. The percent response of DMSO control in test [3] was 104% (inactive). The GFP response, % of DMSO in test [5] is 80.3% (inactive). In addition, the double positive events in test [6] is 65.9%. Also, in [6], the vesicle binding response was 193% (inactive). The inhibition in test [7] is 5.49% (inactive); in test [11] it was -0.86% (inactive); in test [15], 9% (inactive). In addition, in test [8], the superoxide response (% of plate) is 121% (inactive). In addition, the aptamer binding inhibition in test [9] is 6% (inactive). Besides, the response in [10] was -8.07% (inactive); in test [12] it was -0.17% (inactive). Besides, the binding (% of control) in test [13] is 106% (inactive). The efflux inhibition (fraction of control) in [14] is -0.28 (inactive). The differentiation response in [16] is 0% (inactive).
For `COc1ccccc1C(=O)Nc1cc2cc(Br)ccc2oc1=O`, the percent of DMSO control GFP in [1] is 101% (inactive). Further, the values for the GFP response vs DMSO in [2] and in [4] were 106% (inactive) and 99.4% (inactive), respectively. For the same molecule, the percent response of DMSO control in test [3] was 96% (inactive). Also, in test [5], the GFP response, % of DMSO is 101% (inactive). The double positive events in [6] is 58.5%. In [6], the vesicle binding response was 30.4% (inactive). For the same molecule, the results for the inhibition in [7], in test [11] and in test [15] were -4.61% (inactive), -7.21% (inactive) and 12% (inactive), respectively. For the same molecule, the superoxide response (% of plate) in test [8] is 97.2% (inactive). The aptamer binding inhibition in test [9] was 3% (inactive). The figures for the response in [10] and in [12] were 4.22% (inactive) and -0.54% (inactive), respectively. Moreover, the binding (% of control) in test [13] is 101% (inactive). The efflux inhibition (fraction of control) in test [14] was -0.47 (inactive). In [16], the differentiation response was -5.68% (inactive).
As for `N/C(=N\OC(=O)c1ccc(Br)o1)c1ccccn1`, the percent of DMSO control GFP in test [1] was 101% (inactive). Moreover, the GFP response vs DMSO in test [2] was 102% (inactive); in [4] it was 124% (inactive). Besides, in test [3], the percent response of DMSO control was 95.1% (inactive). Moreover, in test [5], the GFP response, % of DMSO was 96.9% (inactive). This molecule yielded a double positive events in test [6] of 67.8%. Further, the vesicle binding response in test [6] is 232% (inactive). In addition, the inhibition in test [7] is 17.6% (inactive); in test [11], 2.47% (inactive); in [15], 6% (inactive). In [8], the superoxide response (% of plate) is 117% (inactive). In [9], the aptamer binding inhibition was 3% (inactive). Besides, the response in test [10] is -28.6% (inactive); in [12], 5.72% (inactive). Further, the binding (% of control) in [13] was 98.7% (inactive). Moreover, the efflux inhibition (fraction of control) in test [14] was -0.04 (inactive). Further, in test [16], the differentiation response is 5.85% (inactive).
